These results are taken from PubChem BioAssay (NCI).

Each structure is given as a SMILES string. The panel holds about 83,000 compounds, 20% with a hit somewhere; the sample as a whole holds those more often.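 Single-concentration screen, 48 h exposure, 96-well plates. Endpoint: percent growth. Below 10 = active.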 A number with no mark means an inactive call. Calls of active or inactive are those of the source.

One experiment concerns HCT-15 colon. Kind of experiment: NCI-60 one-dose screen, 48 h (100 = growth as untreated, 0 = no growth, -100 = all killed). Particulars: 10 µM unless noted.
Take `O=S1(=O)OC(c2ccc(O)c(Cl)c2)(c2ccc(O)c(Cl)c2)c2ccccc21`: the growth is 102%. For `C[C@H](NC(=O)c1c(N)nn2cccnc12)c1cc2cccc(C#Cc3cnn(C)c3)c2c(=O)n1-c1ccccc1`, the growth was 10.6%. On the same count and under the same terms, next, `Cc1cc(O)cc(-c2c(-c3ccnc(-c4cccnc4)c3)cnn2C)c1`: 74%. As to `CN1CCN(CCOc2cc(OC3CCOCC3)c3c(Nc4c(Cl)ccc5c4OCO5)ncnc3c2)CC1`, the growth is 54.6%.

In another experiment the test system is HT29 colon. The description is as above. To be noted: 10 µM unless noted.
Regarding `CC(C)(C)c1ccc(Cn2cc(CSc3nc4ccccc4s3)nn2)cc1`, the growth is 99.6%. For `CCN1CCN(Cc2ccc(Cc3ncc(F)c(-c4cc(F)c5nc(C)n(C(C)C)c5c4)n3)nc2)CC1`, the growth was 13.2%.

For the compound `CC(=O)NCC(=O)N1[C@@H]2CC[C@H]1c1ccc(Nc3ncc(C(F)(F)F)c(NC4CCC4)n3)cc12`, the growth is 14.1% [2.5 µM].

Regarding `O=C(NOCCO)c1cc(CN2OCCCC2=O)c(F)c(F)c1Nc1ccc(I)cc1F`, the growth was 8.15% (active). Same read-out and setting: with `CC(C)CC(=O)Nc1n[nH]c2c1CN(C(=O)C1CCN(C)CC1)C2(C)C` the figure was -1.54% (active); with `Cc1ccc(N)cc1CN1C(=O)c2ccccc2C1=O`, 85.5%.

For `COCc1c(-c2ccc(NC(=O)Nc3cc(C(F)(F)F)ccc3F)c(F)c2)c2c(N)ncnn2c1CN1CCOCC1`, the growth was -26.8% (active). `O=C(CNc1nc2ccccc2s1)Nc1ccc(-c2nc3ccccc3s2)cc1`: the growth is 109%.

On to `N#CC[C@H](C1CCCC1)n1cc(-c2ncnc3[nH]ccc23)cn1`, for which the growth is 62.9%. The same measure, in the same setting: with `C=CC(=O)Nc1cc2c(Nc3ccc(F)c(Cl)c3)ncnc2cc1C#CC(C)(C)N1CCN(C)CC1` the figure was -70.4% (active); with `CC(=O)C1=C(C)NC(SCc2nnc(-c3ccc(C)cc3)o2)=NC1c1ccc(F)cc1` (stereo not given), 110%; with `CNC(=O)c1ccc(Nc2ncc(C(F)(F)F)c(NCc3nccnc3N(C)S(C)(=O)=O)n2)cc1`, -11.9% (active). For the compound `C/C=C/C=N/NC(=S)Nc1ccccc1`, the growth is 106%. For the compound `COc1cc(N2CCC(N(C)C)CC2)ccc1Nc1ncc(Cl)c(Nc2ccccc2P(C)(C)=O)n1`, the growth was -4.74% (active). For the compound `CN1CCN(CCCOc2cccc3nc(Nc4ccc(Cl)c(C(F)(F)F)c4)ccc23)CC1`, the growth was -58.9% (active). Take `C#Cc1cccc(Nc2ncnc3cc(OC)c(OCCCCCCC(=O)NO)cc23)c1`: the growth is -13.4% (active). The same measure, in the same setting: next, `Cc1ccc(-n2nc(C(C)(C)C)cc2NC(=O)NCc2cc(F)ccc2Oc2ccc3c(cnn3CCO)c2)cc1`: 5.67% (active); `Cn1ccnc1C(=O)/C=C/c1ccc(CC(=O)Nc2ccc(Br)cc2)cc1`: 0.238% (active).

As for `Cc1[nH]n(C(N)=S)c(=O)c1N=Nc1ccc(S(=O)(=O)Nc2ccncn2)cc1`, the growth was 105%. In the case of `Cc1[nH]c(/C=C2\C(=O)Nc3ccc(F)cc32)c(C)c1C(=O)NC[C@H](O)CN1CCOCC1`, the growth is 9.81% (active). On the same count and under the same terms, next, `Cn1ncc(Cl)c1-c1cc(C(=O)N[C@H](CN)Cc2cccc(F)c2)sc1Cl`: 0.334% (active). For `Cn1cc(-c2ncnc3ccc(-c4cnc(Cl)c(NS(C)(=O)=O)c4)cc23)c2ccccc21`, the growth is 11.7%. Still for that read-out and setting: with `O=[N+]([O-])c1cc(Br)cc2c1[nH]c1ccc(Br)cc12` the figure was 58.8%; with `COc1ccc2c(OCc3nnc4ccc(-c5ccccc5)nn34)ccnc2c1`, 94.1% [2.5 µM]. With `CC(=O)O[C@]1(C)C[C@H](O)[C@]2(O)C=CO[C@H](O[C@@H]3O[C@H](CO)[C@@H](O)[C@H](O)[C@H]3O)[C@@H]21`, the growth is 103%.

For `COc1cc2cc(NCc3ccc(F)cc3)nc(C)c2cc1OC`, the growth was 11.9%. As for `O=C(Nc1nc2cccc(-c3ccc(CN4CCS(=O)(=O)CC4)cc3)n2n1)C1CC1`, the growth was 65.4%.

On to `N#Cc1c(-c2ccc(Cl)cc2)csc1NC(=O)Nc1cccc(C(F)(F)F)c1`, for which the growth was 13%. Still for that read-out and setting: with `O=C(c1ccc(/C=C/c2n[nH]c3ccccc23)cc1)N1CCNCC1` the figure was 13.5%; with `Cc1cnc(Nc2ccc(OCCN3CCCC3)cc2)nc1Nc1cccc(S(=O)(=O)NC(C)(C)C)c1`, -41.8% (active).

Take `CO[C@H]1C[C@@H]2CC[C@@H](C)[C@@](O)(O2)C(=O)C(=O)N2CCCC[C@H]2C(=O)O[C@H]([C@H](C)C[C@@H]2CC[C@@H](OCCO)[C@H](OC)C2)CC(=O)[C@H](C)/C=C(\C)[C@@H](O)[C@H](OC)C(=O)[C@H](C)C[C@H](C)\C=C/C=C/C=C/1C`: the growth was 44.1%.
